Screens from PubChem BioAssay.
KCNQ2 pot – potentiators of rat KCNQ2 potassium channel; CHO-K1 KCNQ2, FluxOR thallium flux fluorescence; stronger effect = higher value; B-score at 10 µM; 310,000 compounds, 0.54% hits;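 active means fluorescence ratio B-score at least 3 SD of library B-scores, with initial fluorescence B-score within 3 of them, cut at about 5.3 in these data; same plate scores as AID 2156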;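 further: B-score of peak minus minimum over baseline fluorescence ratio after K+ and Tl+ stimulus; positive B-score means potentiation of KCNQ2 with more thallium influx and brighter signal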
KCNQ2 block – rat KCNQ2 potassium channel inhibitors, primary screen, cell-based, CHO-K1, FluxOR thallium flux, B-score; Potassium voltage-gated channel subfamily KQT member 2 (Rattus norvegicus), O88943; 20 min; stronger effect = lower value; B-score at 10 µM; 310,000 compounds, 1.1% hits; AID 2156, 2009;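 active means fluorescence ratio B-score at most minus 3 library SDs, with starting brightness B-score within 2 library SDs, cut at about -5.5 in these data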
KCNQ2 inh conf – rat KCNQ2 potassium channel inhibitors, confirmation, cell-based, thallium flux | shares compounds with KCNQ2 block | KCNQ2-expressing cells, inhibition; stronger effect = lower value | activity change, negative = inhibition, % at 10 µM | 1,000 compounds, 57% hits;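 further: 0% = vehicle wells and values are ratio percent relative to vehicle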
KCNQ1 spec – human KCNQ1 channel inhibition, counter-screen for KCNQ2 inhibitor project, cell-based, FluxOR thallium flux. shares compounds with KCNQ2 block. activity change, negative = inhibition, % at 10 µM. 1,000 compounds, 15% hits. KCNQ1-expressing cells, FluxOR thallium flux fluorescence; stronger effect = lower value;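 active means activity change at least 3 SD of negative controls below their mean in both duplicate wells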;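 further: CHO cells stably transfected with KCNQ1 and depolarized by potassium stimulus; peak minus minimum fluorescence over baseline after thallium addition; 0% = vehicle negative control and -100% = blank without thallium stimulus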
Target sequence (P51787 whole entry, looked up): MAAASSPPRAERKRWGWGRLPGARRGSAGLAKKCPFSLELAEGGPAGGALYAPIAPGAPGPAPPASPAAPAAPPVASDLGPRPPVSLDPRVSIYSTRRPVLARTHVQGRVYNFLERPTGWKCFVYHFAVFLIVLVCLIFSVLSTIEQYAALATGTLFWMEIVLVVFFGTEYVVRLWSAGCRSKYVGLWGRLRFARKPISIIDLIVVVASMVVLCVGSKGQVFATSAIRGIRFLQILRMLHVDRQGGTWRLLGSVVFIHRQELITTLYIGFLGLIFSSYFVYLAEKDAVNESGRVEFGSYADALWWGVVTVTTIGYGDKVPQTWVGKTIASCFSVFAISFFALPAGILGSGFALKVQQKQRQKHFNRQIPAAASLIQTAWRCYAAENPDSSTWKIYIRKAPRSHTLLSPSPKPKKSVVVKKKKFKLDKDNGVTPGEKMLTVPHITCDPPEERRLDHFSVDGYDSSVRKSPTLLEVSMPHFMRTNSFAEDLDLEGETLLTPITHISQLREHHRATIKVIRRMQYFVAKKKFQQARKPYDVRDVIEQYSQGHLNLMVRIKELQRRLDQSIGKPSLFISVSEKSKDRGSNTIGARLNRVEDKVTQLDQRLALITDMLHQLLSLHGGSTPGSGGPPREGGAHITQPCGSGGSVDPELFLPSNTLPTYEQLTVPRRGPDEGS
CHO parental ctr – thallium flux change in parental CHO cells, counter-screen for KCNQ2 inhibitor project. stronger effect = lower value. AID 493029, 2011. activity change, % at 10 µM. 1,000 compounds, 14% hits. shares compounds with KCNQ2 block;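 further: 0% = vehicle negative controls with stimulus buffer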
KCNQ2 patch conf – rat KCNQ2 channel inhibitors, confirmation, cell-based, automated patch clamp, single concentration. shares compounds with KCNQ2 block. KCNQ2-expressing cells, automated patch clamp current. calls only at 10 µM. 550 compounds, 49% hits. AID 588531, 2011
Kir21 conf inh – mouse Kir2.1 channel blockers, retest, confirmation, cell-based, FluxOR thallium flux, duplicate | shares compounds with KCNQ2 pot | Kir2.1-expressing cells, FluxOR thallium flux fluorescence; stronger effect = lower value | Tl flux remaining, % of negative control (stronger effect = lower value), % at 10 µM | 2,300 compounds, 41% hits;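 active means Primary-screen hit whose thallium flux fell at least 3 control SD below untreated wells in both duplicates, with normal baseline fluorescence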;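 further: 0% = blank wells without stimulus and 100% = stimulated no-compound controls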
HEK293 ctr – counter-screen for Kir2.1 inhibitors: effect in parental HEK293 cells; shares compounds with KCNQ2 pot; FluxOR thallium flux fluorescence; 0% = unstimulated blank wells; FluxOR signal as % of negative control (100 = no effect), % at 10 µM; 2,300 compounds, 19% hits;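 active means dye signal at least 3 control SD above or below untreated wells in both duplicates, raw fluorescence within 3, either direction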;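 further: percent is based on the flux ratio of peak minus minimum fluorescence over baseline F0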
The depositor's hits bear a star; i = inactive; · = not tested or not shown; + = active, no number. Shown are actives, neighbours in structure and some others; about 1.6% of the full set was active somewhere. Unless noted, how the calls were made is not given here.

SMILES	KCNQ2 pot	KCNQ2 block	KCNQ2 inh conf	KCNQ1 spec	CHO parental ctr	others
COc1ccccc1S(=O)(=O)Cc1ccc(C(=O)N2CCN(c3cccc(Cl)c3)CC2)o1	-10	-10*	-37%*	i	i	KCNQ2 patch conf=i
O=[N+]([O-])c1ccc(Cl)c(/C=N/N2CCN(Cc3ccccc3Cl)CC2)c1	-7.2	-7.2*	i	i	i
CCCC1=Nc2cc(C(=O)N3CCCC3)ccc2Sc2ccc(C)cc21	·	i	·	·	·
CCOC(=O)C1=C(C)Nc2nc3ccccc3n2C1c1ccc(O)cc1 (stereo unspecified)	1	i	·	·	·
CCOc1ccc(N2CC(C(=O)Nc3ccccc3N3CCCC3)CC2=O)cc1 (stereo unspecified)	·	i	·	·	·
COc1cc(NC(=O)c2csc(-c3ccncc3)n2)cc(C(=O)Nc2cccc(C(F)(F)F)c2)c1	-6.9	-6.9*	-20%*	i	i	KCNQ2 patch conf=i
Cn1c(SC(C(=O)Nc2ccc(F)cc2)c2ccccc2)nc2ccccc21 (stereo unspecified)	1.3	i	·	·	·
COc1ccc(CNn2c(-c3cccs3)nc3ccccc3c2=O)cc1OC	-9.2	-9.2*	-40%*	i	i	KCNQ2 patch conf=+
Cc1cc(/C=C(\C#N)C(=O)NCc2ccco2)c(C)n1-c1cccnc1	0.47	i	·	·	·
Cc1ccc(C2C3=C(NCCN=C3c3ccccc3)C(=O)N2c2ccccc2)cc1 (stereo unspecified)	·	i	·	·	·	Kir21 conf inh=i;HEK293 ctr=i
COC(=O)CSc1ccccc1C(=O)OC	·	i	·	·	·
COc1ccccc1C(=O)N/C(=C\c1cn(C)c2ccccc12)C(=O)N1CCOCC1	·	i	·	·	·
O=P(c1ccccc1)(c1ccccc1)N(c1ccccc1)c1ccccc1	-6.8	-6.8*	-20%*	i	i	KCNQ2 patch conf=+
O=C(c1ccco1)n1nc(-c2cccnc2)nc1NCc1ccco1	0.38	i	·	·	·
NC(N)=N/N=C/c1ccc(OCc2ccc(Cl)cc2)cc1	-9.6	-9.6*	-37%*	i	i	KCNQ2 patch conf=+;Kir21 conf inh=i;HEK293 ctr=76%*
O=C(Cn1cc(S(=O)(=O)Cc2ccccc2F)c2ccccc21)N1CCOCC1	0.86	i	·	·	·
O=C(NCCCN1CCCC1=O)c1cc2nc(-c3ccco3)cc(C(F)(F)F)n2n1	·	i	·	·	·
CC1(c2nnc(-c3ccccc3)o2)CC(c2ccccc2)=NO1 (stereo unspecified)	·	i	·	·	·
NC(=O)c1nsc(C(=O)N(c2cccc(F)c2)C(C(=O)NC2CCCC2)c2ccco2)c1N (stereo unspecified)	·	i	·	·	·
CCOC(=O)c1c(C)[nH]c(C)c1S(=O)(=O)N1CCCCC1	·	i	·	·	·
Cc1ccc(C(C)C)c(OCC(=O)NCC(c2cccs2)N2CCOCC2)c1 (stereo unspecified)	-8.4	-8.4*	-38%*	i	i	KCNQ2 patch conf=i;Kir21 conf inh=78%*;HEK293 ctr=i
CCn1nc(C)c(Br)c1Nc1ccc(Br)cc1	4.5	i	·	·	·
O=C(/C=C/c1ccc(Cl)cc1)c1cccnc1	-7.6	-7.6*	-28%*	i	i	KCNQ2 patch conf=i;Kir21 conf inh=68%*;HEK293 ctr=i
O=C(NCCc1ccc(Cl)cc1)c1cc(-c2ccncc2)nc2ccccc12	·	i	·	·	·
CC(=O)c1ccc(NC(=O)C(C)Sc2nnc(C3CCCCC3)o2)cc1 (stereo unspecified)	0.36	i	·	·	·
SMILES	KCNQ2 pot	KCNQ2 block	KCNQ2 inh conf	KCNQ1 spec	CHO parental ctr	others
Cn1nc(C(=O)NC2CCCCC2)c2c1-c1ccccc1SC2	·	i	·	·	·
O=c1oc2cc(O)ccc2c2c1CCCC2	0.87	i	·	·	·	Kir21 conf inh=i;HEK293 ctr=i
CCc1ccc(C(O)(CNCc2ccccc2)c2ccccc2)cc1 (stereo unspecified)	-6.9	-6.9*	-32%*	-36%*	-28%*	KCNQ2 patch conf=i;Kir21 conf inh=69%*;HEK293 ctr=i
COc1ccc(N2CCN(S(=O)(=O)CCNC(=O)COc3ccccc3C)CC2)cc1	·	i	·	·	·
CCc1ccc(NC(=O)c2ccc(F)c(S(=O)(=O)N(CC)c3ccccc3)c2)cc1	·	i	·	·	·
O=C(NCC1CCCO1)c1cccc2ccccc12 (stereo unspecified)	0.01	i	·	·	·
COCCN(C(=O)Cc1cccs1)C(C(=O)NCc1ccc(OC)cc1)c1ccc(C)cc1 (stereo unspecified)	0.07	i	·	·	·
CC1=NNC(=O)C1CCC(=O)N/N=C/C=C/c1ccccc1 (stereo unspecified)	0.85	i	·	·	·
Cc1ccc(C(=O)N/C(=C\c2ccc(-c3ccc(Br)cc3)o2)C(=O)NCCCN(C)C)cc1	-8.2	-8.2*	-31%*	i	i	KCNQ2 patch conf=i;Kir21 conf inh=i;HEK293 ctr=i
C=C(C)c1ccc(C(C)(C)NC(=O)N(Cc2ccccc2)Cc2ccco2)cc1	-6.9	-6.9*	-16%*	i	i	KCNQ2 patch conf=i
O=C(O)c1ncc(Cl)c(Cl)c1Cl	0.12	i	·	·	·
CCOc1cc(CNCc2cccs2)cc(Br)c1OCC	·	i	·	·	·
COC(=O)c1ccc2c(c1)C(C)(C)C(/C=C/c1ccc(OC)c(OC)c1OC)=[N+]2C	-16	-16*	-70%*	-66%*	-60%*	KCNQ2 patch conf=i;Kir21 conf inh=31%*;HEK293 ctr=i
Cc1cccc(N(C(=O)Cc2cccs2)C(C(=O)NC2CCCC2)c2ccncc2)c1 (stereo unspecified)	·	i	·	·	·
Cc1ccc(-c2cc(C(=O)Nc3ccccc3C)c3ccccc3n2)o1	-10	-10*	-40%*	i	i	KCNQ2 patch conf=+
Cc1cc(C)c(C)c(S(=O)(=O)N2CCC(C(=O)N3CCCCCCC3)CC2)c1C	0.04	i	·	·	·
COC(=O)C(C)NC(=O)C12CC3CC(C1)CC(c1ccc(C)cc1)(C3)C2 (stereo unspecified)	·	i	·	·	·
Cc1ccc(OCC(=O)Nc2ccccc2N2CCOCC2)c(C)c1	-7.4	-7.4*	i	i	i	Kir21 conf inh=61%*;HEK293 ctr=i
Cc1sc2nc(SCC(N)=O)n(-c3ccccc3)c(=O)c2c1C	·	i	·	·	·
CC(=O)c1ccc(OCc2cc(C(=O)NC(C)CCn3cccn3)no2)cc1 (stereo unspecified)	·	i	·	·	·
CN(Cc1c(F)cccc1Cl)C(=O)c1ccc(NS(=O)(=O)c2ccc3[nH]c(=O)[nH]c3c2)cc1	·	i	·	·	·
N=c1c2c(-c3ccccc3)c(-c3ccccc3)n(Cc3ccccc3)c2ncn1CCO	-7.5	-7.5*	i	i	i	Kir21 conf inh=38%*;HEK293 ctr=63%*
COc1cc(/C=N/N=C(N)N)ccc1OCc1ccc(Cl)cc1	-9.4	-9.4*	i	i	i
CC(C)CN(CC(C)C)C(=O)Cc1coc2ccc3ccccc3c12	-8.4	-8.4*	-31%*	-28%*	-20%*	KCNQ2 patch conf=+;Kir21 conf inh=i;HEK293 ctr=i
